PubChem BioAssay
Records with an inconclusive call do not appear. For part of these data: Measured potencies and affinities stand elsewhere. The source made the active and inactive calls. Unless noted, the rule behind the calls is not given here.

Assays:
[1] = target: ATP-dependent translocase ABCB1 (Homo sapiens) (UniProt P08183); test: P-glycoprotein substrate transport blockade – cell-based (AID 377; in the data active = fluorescence slope change above about 50%); conditions: MDR1-expressing cells, fluorescent substrate accumulation slope; stronger effect = higher value; concentration not given here
[2] = blockers of polyQ-driven CASP3 activation – cell-based (AID 1583); conditions: polyglutamine-induced caspase-3 activation, cell assay; stronger effect = higher value;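 tested at 10 µM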
[3] = yeast 75Q aggregation reduction – 75Q-TubU reporter (AID 1593); conditions: Yeast 75Q polyglutamine aggregation reporter
[4] = restoration of touch response, mutant HTT neurons – whole organism, C. elegans mechanosensory neurons, N-terminal huntingtin (AID 1599); conditions: C. elegans polyQ-huntingtin mechanosensory neurons, stronger effect = higher value
[5] = blockers of cytochrome c efflux from mitochondria – biochemical, purified mitochondria (AID 1603); conditions: stronger effect = lower value;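 note: mouse liver mitochondria challenged with calcium chloride; signal normalized to the plate average as 100%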
[6] = polyglutamine aggregate formation blockers (AID 1604); conditions: polyglutamine-induced protein aggregation inhibition assay; stronger effect = higher value; tested at 2.5 µM
[7] = glutamate transport activators, MN-1 cells, MN-1 cell line (AID 1612); conditions: MN-1 motor neuron cells, stronger effect = higher value;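 note: tested at 1 µM final; 0% = mean of DMSO vehicle wells on each plate; positive means more glutamate uptake than control and negative means less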
[8] = 75Q-TubH aggregate inhibition, S. cerevisiae, yeast (AID 1616); conditions: S. cerevisiae 75Q-TubH polyglutamine aggregation suppression; stronger effect = higher value
[9] = compounds altering circadian rhythm period length – cell-based, LOPAC library, luminescence reporter (AID 2774); conditions: circadian reporter cells, at 7 µM, actives lie on both sides;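 note: values are relative to mean of DMSO wells on each plate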
[10] = compounds altering viability of human ES cells (AID 493140); conditions: human embryonic stem cell survival screen; stronger effect = higher value;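 note: cells exposed to compounds for four days before counting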
[11] = human hepatoma cell viability loss – ATP luminescence, cytotoxicity control for P. falciparum antimalarial project, primary screen (AID 2303;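 active = inhibition above 50%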;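 note: 0% = DMSO wells and 100% = digitonin-killed cells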); conditions: HepG2 viability, 24-48 h, at 10 µM, stronger effect = higher value
[12] = target: L-lactate dehydrogenase (Plasmodium falciparum (isolate CDC / Honduras)) (UniProt Q27743); test: PfLDH activity inhibition – cell lysate, 3D7 strain, counter-screen for P. falciparum growth inhibition project (AID 2304);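 note: 0% = vehicle and 100% = reference inhibitor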; conditions: P. falciparum 3D7 crude extract, LDH APAD/NBT absorbance; at 2 µM; stronger effect = higher value
[13] = inhibition of 3D7 malaria parasite growth – strain 3D7 (AID 2306);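 note: 0% = DMSO wells and 100% = chloroquine plus artemisinin control wells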; conditions: P. falciparum 3D7 erythrocytic growth, LDH absorbance, 72 h; at 2 µM; stronger effect = higher value

Chain of ATP-dependent translocase ABCB1 (Homo sapiens) (P08183 whole entry, looked up): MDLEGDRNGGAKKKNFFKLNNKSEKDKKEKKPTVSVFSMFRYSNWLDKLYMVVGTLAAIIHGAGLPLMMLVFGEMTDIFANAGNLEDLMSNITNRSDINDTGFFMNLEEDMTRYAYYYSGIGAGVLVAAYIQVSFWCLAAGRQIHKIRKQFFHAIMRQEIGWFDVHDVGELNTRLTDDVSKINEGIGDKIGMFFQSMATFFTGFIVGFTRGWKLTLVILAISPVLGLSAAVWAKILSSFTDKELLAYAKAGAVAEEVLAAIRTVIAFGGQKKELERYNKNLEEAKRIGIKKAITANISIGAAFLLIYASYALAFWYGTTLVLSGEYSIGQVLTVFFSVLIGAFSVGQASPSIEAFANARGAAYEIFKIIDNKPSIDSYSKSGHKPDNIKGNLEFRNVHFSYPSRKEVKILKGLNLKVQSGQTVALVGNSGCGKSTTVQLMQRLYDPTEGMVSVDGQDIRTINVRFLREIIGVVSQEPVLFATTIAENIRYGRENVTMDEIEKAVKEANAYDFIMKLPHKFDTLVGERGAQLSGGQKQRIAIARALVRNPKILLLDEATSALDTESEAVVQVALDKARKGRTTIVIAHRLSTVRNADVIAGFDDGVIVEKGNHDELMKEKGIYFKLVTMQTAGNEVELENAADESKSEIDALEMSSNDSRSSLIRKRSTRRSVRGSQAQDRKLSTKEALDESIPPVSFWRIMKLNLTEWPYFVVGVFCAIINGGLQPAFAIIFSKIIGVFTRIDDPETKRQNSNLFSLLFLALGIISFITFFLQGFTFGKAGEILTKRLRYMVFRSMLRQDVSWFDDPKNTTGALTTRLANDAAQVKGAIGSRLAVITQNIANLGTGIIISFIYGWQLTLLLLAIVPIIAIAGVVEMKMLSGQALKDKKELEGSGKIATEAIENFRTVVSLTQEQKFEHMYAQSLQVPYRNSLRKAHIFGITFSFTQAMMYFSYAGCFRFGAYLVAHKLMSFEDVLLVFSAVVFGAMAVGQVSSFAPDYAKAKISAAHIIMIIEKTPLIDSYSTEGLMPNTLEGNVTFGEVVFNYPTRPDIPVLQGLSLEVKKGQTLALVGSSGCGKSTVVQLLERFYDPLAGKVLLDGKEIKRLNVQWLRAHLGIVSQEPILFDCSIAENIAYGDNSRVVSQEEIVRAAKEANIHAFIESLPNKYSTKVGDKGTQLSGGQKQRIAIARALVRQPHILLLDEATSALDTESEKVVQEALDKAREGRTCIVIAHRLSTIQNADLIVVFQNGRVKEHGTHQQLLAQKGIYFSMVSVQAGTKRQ
Chain of L-lactate dehydrogenase (Plasmodium falciparum (isolate CDC / Honduras)) (Q27743 whole entry, looked up): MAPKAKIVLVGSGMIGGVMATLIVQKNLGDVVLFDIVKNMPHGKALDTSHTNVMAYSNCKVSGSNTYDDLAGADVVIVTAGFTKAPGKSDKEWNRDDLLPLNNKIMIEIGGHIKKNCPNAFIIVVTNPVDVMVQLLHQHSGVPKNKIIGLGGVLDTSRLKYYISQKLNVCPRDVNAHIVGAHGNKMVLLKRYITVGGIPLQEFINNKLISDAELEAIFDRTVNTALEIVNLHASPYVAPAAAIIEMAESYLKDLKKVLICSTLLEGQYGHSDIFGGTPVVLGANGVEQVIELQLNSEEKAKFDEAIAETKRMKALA

CC(CN(C)C)CN1c2ccccc2CCc2ccccc21 (stereo not given)
fluorescence slope change [1]: 61.2% (active) | inhibition [2]: 11.6% | score [3]: 1.5 | rescue above control [4]: -11.6 | cytochrome c release ratio [5]: 0.94 | inhibition of aggregation [6]: 23.8% | glutamate uptake change [7]: 14.6% | aggregation suppression score [8]: 1.32 | period change [9]: -0.085 h (inactive) | survival [10]: 2.17 (inactive)

CN(C)CCC=C1c2ccccc2C=Cc2ccccc21
fluorescence slope change [1]: 73% (active) | inhibition [2]: -2.52% | score [3]: 1.44 | rescue above control [4]: 5.55 | cytochrome c release ratio [5]: 1.17 | inhibition of aggregation [6]: 84.1% | glutamate uptake change [7]: -6.52% | aggregation suppression score [8]: 1.07 | period change [9]: 0.095 h (inactive) | survival [10]: 2.75 (inactive)

Clc1ccccc1C(c1ccccc1)(c1ccccc1)n1ccnc1
fluorescence slope change [1]: 67.9% (active) | inhibition [2]: 60.7% | score [3]: 0.26 | rescue above control [4]: -7 | cytochrome c release ratio [5]: 4.6 | inhibition of aggregation [6]: 41.7% | glutamate uptake change [7]: -22.9% | aggregation suppression score [8]: 0.0931 | period change [9]: 0.01 h (inactive) | survival [10]: 29.8 (inactive)

CCCCC(CC)CN1CN(CC(CC)CCCC)CC(C)(N)C1 (stereo not given)
fluorescence slope change [1]: 61.9% (active) | inhibition [2]: 22.5% | score [3]: 0.11 | rescue above control [4]: 0 | cytochrome c release ratio [5]: 0.41 | inhibition of aggregation [6]: 1.83% | glutamate uptake change [7]: 2.82% | aggregation suppression score [8]: 0.306 | survival [10]: 6.83 (inactive)

CCCC(C(=O)OCCN(CC)CC)(c1ccccc1)c1ccccc1
fluorescence slope change [1]: 180% (active) | inhibition [2]: -4.65% | score [3]: 1.32 | rescue above control [4]: -2.09 | cytochrome c release ratio [5]: 2.6 | inhibition of aggregation [6]: 77% | glutamate uptake change [7]: 0.18% | aggregation suppression score [8]: 1.25 | period change [9]: -0.035 h (inactive) | survival [10]: 3.58 (inactive)

CN(C)CCCN1c2ccccc2Sc2ccc(C(F)(F)F)cc21
inhibition [2]: 30.2% | score [3]: 1.13 | rescue above control [4]: 19.8 | cytochrome c release ratio [5]: 0.7 | inhibition of aggregation [6]: 76% | glutamate uptake change [7]: 10.7% | aggregation suppression score [8]: 1.05 | period change [9]: -0.13 h (inactive) | survival [10]: 5.42 (inactive)

CC(C)COCC(CN(Cc1ccccc1)c1ccccc1)N1CCCC1 (stereo not given)
fluorescence slope change [1]: 131% (active) | inhibition [2]: 7.56% | score [3]: 1.17 | rescue above control [4]: 1.23 | cytochrome c release ratio [5]: 0.32 | inhibition of aggregation [6]: 23.6% | glutamate uptake change [7]: 12.6% | aggregation suppression score [8]: 1.08 | period change [9]: 0.04 h (inactive) | survival [10]: 5.92 (inactive)

CN(Cc1cnc2nc(N)nc(N)c2n1)c1ccc(C(=O)N[C@@H](CCC(=O)O)C(=O)O)cc1
inhibition [2]: 25.6% | score [3]: 0.69 | rescue above control [4]: -10.9 | cytochrome c release ratio [5]: 1.08 | inhibition of aggregation [6]: 74.6% | glutamate uptake change [7]: 10.9% | aggregation suppression score [8]: 0.131 | inhibition [11]: -2% (inactive) | inhibition [12]: 1% (inactive) | growth inhibition [13]: 91% (active) | period change [9]: 0.835 h (inactive) | survival [10]: 39.6 (inactive)

CC1=CC(=O)c2ccccc2C1=O
fluorescence slope change [1]: 81.2% (active) | inhibition [2]: 56.7% | score [3]: -0.01 | rescue above control [4]: -12.4 | cytochrome c release ratio [5]: 1.17 | inhibition of aggregation [6]: 53.5% | glutamate uptake change [7]: -13.7% | aggregation suppression score [8]: 0.00728 | survival [10]: 2.42 (inactive)

Cc1oncc1C(=O)Nc1ccc(C(F)(F)F)cc1
fluorescence slope change [1]: 12.9% (inactive) | inhibition [2]: -21.8% | score [3]: 0.42 | rescue above control [4]: -2.16 | cytochrome c release ratio [5]: 1.42 | inhibition of aggregation [6]: 51% | glutamate uptake change [7]: 8.42% | aggregation suppression score [8]: 0.133 | period change [9]: 0.35 h (inactive) | survival [10]: 6.08 (inactive)

Cc1nc2sccn2c(=O)c1CCN1CCC(=C(c2ccc(F)cc2)c2ccc(F)cc2)CC1
inhibition [2]: -6.39% | score [3]: 1.46 | rescue above control [4]: 0 | cytochrome c release ratio [5]: 0.36 | inhibition of aggregation [6]: 7.32% | glutamate uptake change [7]: 29.6% | aggregation suppression score [8]: 1.39 | period change [9]: 0.08 h (inactive)

Fc1ccc(C(c2ccc(F)cc2)N2CCN(C/C=C/c3ccccc3)CC2)cc1
fluorescence slope change [1]: 70.9% (active) | inhibition [2]: 11.9% | score [3]: 0.72 | rescue above control [4]: 11.5 | cytochrome c release ratio [5]: 1.24 | inhibition of aggregation [6]: 27% | glutamate uptake change [7]: 9.47% | aggregation suppression score [8]: 1.1 | period change [9]: -0.2 h (inactive) | survival [10]: 3.67 (inactive)

CN1CCC[C@@H]1CCO[C@](C)(c1ccccc1)c1ccc(Cl)cc1
fluorescence slope change [1]: 188% (active) | inhibition [2]: 2.42% | score [3]: 1.25 | rescue above control [4]: 0 | cytochrome c release ratio [5]: 1.13 | inhibition of aggregation [6]: 76.2% | glutamate uptake change [7]: 65.2% | aggregation suppression score [8]: 0.9 | survival [10]: 6.33 (inactive)

COC(=O)Nc1nc2ccc(Sc3ccccc3)cc2[nH]1
fluorescence slope change [1]: 52.1% (active) | inhibition [2]: 20.4% | score [3]: 0.64 | rescue above control [4]: -1.52 | cytochrome c release ratio [5]: 0.87 | inhibition of aggregation [6]: 6.35% | glutamate uptake change [7]: -41.7% | aggregation suppression score [8]: 0.129 | survival [10]: 0.833 (inactive)
